Results on 39 sequences are retold here after article PMC10812921, “Transcriptional Coactivator BOB1 (OBF1, OCA-B) Modulates the Specificity of DNA Recognition by the POU-Domain Factors OCT1 and OCT2 in a Monomeric Configuration”.

In the experiment the target is T1, POU2 (OCT2 POU domain);BOB1 (OBF1, OCA-B) (human;human, UniProt P09086;Q16633 175-386;1-256, |).
T1 sequence 1: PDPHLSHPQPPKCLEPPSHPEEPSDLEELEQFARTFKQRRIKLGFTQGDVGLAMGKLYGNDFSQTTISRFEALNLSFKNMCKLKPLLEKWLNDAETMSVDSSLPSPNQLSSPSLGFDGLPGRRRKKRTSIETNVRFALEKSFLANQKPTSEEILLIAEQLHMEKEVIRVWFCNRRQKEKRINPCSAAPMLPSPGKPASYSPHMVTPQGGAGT
T1 sequence 2: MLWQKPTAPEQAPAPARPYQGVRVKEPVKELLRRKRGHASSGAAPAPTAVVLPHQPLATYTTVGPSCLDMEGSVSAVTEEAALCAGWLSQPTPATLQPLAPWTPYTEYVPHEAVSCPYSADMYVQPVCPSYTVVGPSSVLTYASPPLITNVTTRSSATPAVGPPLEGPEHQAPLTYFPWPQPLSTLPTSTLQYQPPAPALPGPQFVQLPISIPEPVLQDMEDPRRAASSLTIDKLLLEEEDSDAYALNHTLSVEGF
The experiment in a line: EMSA-SELEX-seq; with BOB1 (ternary complex band); 20 mM Tris-HCl pH 7.6, 140 mM NaCl, 10% glycerol, 0.5 mM EDTA, 0.05% Triton X-100, 0.1 mg/mL BSA, 0.1 mg/mL poly(dI-dC), 5 mM DTT, room temperature, 20 min; high values mean tight binding. The following applies: protein: recombinant;recombinant; copies: 1;1; dsDNA, one strand shown. In outline: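 With or without 28 ng coactivator protein, 30 ng of tagged POU-domain protein was combined with 300 ng of a PCR-amplified double-stranded random 35-nt library in 20 μL Tris–HCl pH 7.6 binding buffer for 20 min at RT. The protein came from E. coli BL21 and had been purified under denaturing conditions and renatured. Four rounds of cutting complex bands from native 6% PAGE, elution and PCR amplification preceded Illumina sequencing. The binding preference figure is the percentage of sequenced 8-mers matching a motif pattern.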
Background: A gel shift assay detects complexes by their altered migration in electrophoresis.
For the sequence ATGTTAAA, the binding signal was 0.0892 % of ANNNNAAN 8-mers.

As to ACGCGAAC, the binding signal was 0.0165 % of ANNNNAAN 8-mers. Next, ATTAGAAC: 0.0355 % of ANNNNAAN 8-mers; AGAATAAC: 0.0487 % of ANNNNAAN 8-mers; ACAGGAAA: 0.0603 % of ANNNNAAN 8-mers. As to AATAGAAT, the binding signal was 0.121 % of ANNNNAAN 8-mers. With ATGCCAAA, the binding signal is 0.0438 % of ANNNNAAN 8-mers. Turning to AATACAAC, the binding signal is 0.0545 % of ANNNNAAN 8-mers.

AGCATAAG: the binding signal was 0.0627 % of ANNNNAAN 8-mers. To AGATCAAT belongs 0.0578 % of ANNNNAAN 8-mers; to ATCCAAAC, 0.0264 % of ANNNNAAN 8-mers. On to AGAGTAAT, for which the binding signal was 0.0537 % of ANNNNAAN 8-mers. To AAAACAAT belongs 0.0735 % of ANNNNAAN 8-mers.

Consider ACCTTAAG, for which the binding signal was 0.0281 % of ANNNNAAN 8-mers. Consider ACTTTAAA, for which the binding signal was 0.0495 % of ANNNNAAN 8-mers.

As for ACGGTAAT, the binding signal is 0.109 % of ANNNNAAN 8-mers. In the case of AACTGAAA, the binding signal was 0.038 % of ANNNNAAN 8-mers. Next, AAGCGAAG: 0.0231 % of ANNNNAAN 8-mers; AGTTCAAA: 0.0421 % of ANNNNAAN 8-mers. On to ACGGGAAC, for which the binding signal was 0.0231 % of ANNNNAAN 8-mers.

Consider AGTCGAAA, for which the binding signal was 0.0322 % of ANNNNAAN 8-mers. To AGCAAAAC belongs 0.0446 % of ANNNNAAN 8-mers; to AATATAAT, 0.133 % of ANNNNAAN 8-mers; to AATGGAAT, 0.147 % of ANNNNAAN 8-mers. To ATCTCAAG belongs 0.0413 % of ANNNNAAN 8-mers; to AAAGCAAG, 0.0421 % of ANNNNAAN 8-mers. Consider AGGAGAAC, for which the binding signal was 0.0149 % of ANNNNAAN 8-mers. To ACATCAAC belongs 0.0281 % of ANNNNAAN 8-mers.

In the case of ATCGAAAG, the binding signal was 0.0272 % of ANNNNAAN 8-mers. To AATGTAAA belongs 0.552 % of ANNNNAAN 8-mers; to ACAAAAAG, 0.0429 % of ANNNNAAN 8-mers. To ATAACAAG belongs 0.0462 % of ANNNNAAN 8-mers. To ATTCCAAG belongs 0.0446 % of ANNNNAAN 8-mers; to ACGAGAAT, 0.0553 % of ANNNNAAN 8-mers. As for ATTACAAG, the binding signal was 0.0413 % of ANNNNAAN 8-mers. Next, ATCCAAAG: 0.0446 % of ANNNNAAN 8-mers; ATGACAAG: 0.0289 % of ANNNNAAN 8-mers; ATATCAAT: 0.0776 % of ANNNNAAN 8-mers. Next, ATTATAAG: 0.0966 % of ANNNNAAN 8-mers.
